Details in all cases: concentration: 1 μM, replicates: in singlicate; n = 1
The subject of assay [1] is ULK2.
The subject of assay [2] is ULK3.
Assay [3] deals with T1, VEGFR2.
T1 construct: gene KDR

For assay [4], the system named is T2, VPS34.
T2 construct: gene PIK3C3

For assay [5], the system named is VRK2.
Assay [6] has as its system WEE1.
Assay [7] deals with WEE2.
Assay [8] deals with WNK1.
Assay [9] deals with WNK2.
In assay [10] the test system is WNK3.
Assay [11] relates to WNK4.
Assay [12] deals with T3, YANK1.
T3 construct: gene STK32A

Assay [13] deals with T4, YANK2.
T4 construct: gene STK32B

The subject of assay [14] is T5, YANK3.
T5 construct: gene STK32C

The subject of assay [15] is T6, YES.
T6 construct: gene YES1

In assay [16] the test system is T7, YSK1.
T7 construct: gene STK25

Assay [17] concerns T8, YSK4.
T8 construct: gene MAP3K19

The test system of assay [18] is ZAK.
In assay [19] the test system is ZAP70.
Assay [20] has as its system T9, p38-alpha.
T9 construct: gene MAPK14
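Note: KINOMEscan kinase panel screen.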

Regarding `COC(=O)c1cccc(NC(=O)NCCNc2ccnc(Nc3ccc(F)cc3)n2)c1` [GSK1379883], the “%Inh” value in [1] is listed as 0%; in assay [2] it was 23%; in [3] it was 5%; in assay [4] it was 10%; in [5], 0%; in assay [6] it was 39%. Besides, the “%Inh” value was determined as 16% in assay [7]; 24% in assay [8]; 0% in assay [9]; 9% in assay [10]; 36% in assay [11]; 0% in assay [12]. In addition, the “%Inh” value in assay [13] stood at 20%; in [14] it was 0%; in [15] it was 14%; in [16], 14%; in [17], 8%; in assay [18] it was 0%. Moreover, the “%Inh” value in assay [19] came to 0%; in [20], 3%.

Consider `O=C(c1ccc(-c2cc(-c3c[nH]nc3-c3ccccn3)ccn2)cc1)N1CCCC1` [GW792479], for which the “%Inh” value turned out to be 0% in assay [1]; 0% in assay [2]; 0% in assay [3]; 26% in assay [4]; 0% in assay [5]; 30% in assay [6]. The “%Inh” value in assay [7] was determined as 0%; in assay [8], 0%; in [9], 0%; in assay [10], 0%; in assay [11] it was 14%; in [12], 0%. The “%Inh” value in assay [13] is recorded as 13%; in [14], 0%; in [15] it was 0%; in [16], 0%; in assay [17] it was 0%; in assay [18], 28%. In addition, the “%Inh” value in assay [19] was 2%; in assay [20], 7%.

Consider `COc1ccc(NC(=O)Nc2ccc(C)c(-c3ccc(C(=O)Nc4ccncc4)cc3)c2)cc1` [GSK1398475], for which the “%Inh” value is 0% in [1]; 0% in assay [2]; 0% in assay [3]; 0% in assay [4]; 0% in [5]; 34% in assay [6]. The “%Inh” value in assay [7] came out at 11%; in [8], 4%; in assay [9], 0%; in assay [10], 2%; in assay [11] it was 0%; in assay [12] it was 0%. The “%Inh” value in [13] was found to be 0%; in assay [14], 7%; in assay [15] it was 13%; in assay [16], 13%; in assay [17], 9%; in assay [18] it was 6%. Also, the results for the “%Inh” value in assay [19] and in assay [20] were 0% and 60%, respectively.

`CCC(CC)(CC)n1cnc2c(N)ncnc21` [SKF-97620]: the “%Inh” value in assay [1] is 2%; in [2] it was 42%; in assay [3] it was 13%; in [4], 34%; in assay [5] it was 0%; in assay [6], 9%. The “%Inh” value stood at 6% in [7]; 21% in assay [8]; 0% in assay [9]; 26% in [10]; 23% in assay [11]; 18% in [12]. Also, the “%Inh” value in assay [13] is given as 12%; in assay [14], 9%; in assay [15] it was 0%; in assay [16], 0%; in [17], 31%; in assay [18], 0%. The “%Inh” value is reported as 29% in assay [19] and 3% in [20].

Consider `COc1cc2c(Nc3cccc(NC(=O)c4ccccc4)c3)ncnc2cc1OCCCN1CCOCC1` [GSK223810], for which the “%Inh” value in [1] is on record as 0%; in [2], 24%; in [3], 28%; in assay [4], 0%; in assay [5], 10%; in assay [6] it was 0%. Also, the “%Inh” value in [7] is given as 40%; in [8], 4%; in assay [9] it was 10%; in assay [10] it was 0%; in assay [11] it was 0%; in assay [12], 7%. Besides, the “%Inh” value is on record as 0% in assay [13]; 2% in assay [14]; 15% in assay [15]; 12% in assay [16]; 36% in assay [17]; 0% in assay [18]. Further, the entries for the “%Inh” value in assay [19] and in assay [20] were 0% and 81%, respectively.

Regarding `CNc1nccc(-c2c(-c3ccc(F)cc3)ncn2CCCN2CCOCC2)n1` [SB-222516], the “%Inh” value worked out at 0% in assay [1]; 17% in assay [2]; 0% in [3]; 0% in assay [4]; 0% in assay [5]; 0% in assay [6]. Also, the “%Inh” value in assay [7] is reported as 9%; in assay [8], 1%; in assay [9], 0%; in assay [10] it was 0%; in [11] it was 0%; in assay [12], 0%. Further, the “%Inh” value in [13] is 0%; in assay [14], 0%; in [15] it was 0%; in assay [16], 0%; in [17] it was 7%; in assay [18], 6%. Besides, the “%Inh” value in assay [19] was found to be 5%; in [20] it was 13%.

Regarding `CC(C)N1CCC(n2cnc(-c3ccc(F)cc3)c2-c2ccnc(N)n2)CC1` [SB-223132], the “%Inh” value in assay [1] is given as 0%; in [2] it was 5%; in assay [3] it was 0%; in assay [4], 27%; in assay [5] it was 0%; in [6], 17%. Moreover, the “%Inh” value in assay [7], in assay [8], in [9], in assay [10], in assay [11] and in assay [12] was 0% throughout. In addition, the “%Inh” value was 16% in [13]; 0% in [14]; 0% in [15]; 0% in assay [16]; 0% in assay [17]; 8% in assay [18]. The “%Inh” value is 5% in [19] and 96.8% in assay [20].

`CC(C)(C)OC(=O)NC1CCCN(c2cc(-c3ccc4c(N)n[nH]c4c3)nc(N)n2)C1` (stereo not shown) [GSK2286096]: the “%Inh” value in assay [1] was 0%; in [2], 0%; in assay [3], 0%; in [4] it was 0%; in [5], 0%; in [6], 17%. The “%Inh” value in assay [7] is recorded as 0%; in [8], 6%; in assay [9], 70%; in assay [10], 8%; in assay [11] it was 12%; in [12], 10%. For the same compound, the “%Inh” value came to 0% in assay [13]; 0% in [14]; 1% in assay [15]; 2% in [16]; 20% in assay [17]; 0% in [18]. Further, the “%Inh” value in assay [19] and in assay [20] was 0% in each case.

Source of the values: paper PMC5540273 (PLoS ONE, 2017).
